This is a sample that favours compounds with a hit; in the whole collection about 8.1% have one here.
KB-3-1 tox = kills parental KB-3-1 adenocarcinoma cells; KB-3-1 viability, CellTiter-Glo ATP luminescence, 72 h; AID 1347075; Potency, µM (titrated, usually from 46.1 µM), hits mostly cytotoxic; 400,000 compounds, 1.4% hits; also: nearly all actives have a fitted effect of over 60% in size
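Here the drug-naive KB-3-1 line serves as comparator for MDR sub-line selectivity; cells received compound titrations, 72 h at 37 °C, then CellTiter-Glo readout.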
SW480 rerep = DNA re-replication induction in SW480 cells. SW480 DNA re-replication, Hoechst DNA content imaging, 48 h. Potency, µM (highest dose often 46.1 µM), usual class: activators. 340,000 compounds, 1.8% hits. AID 624297; also: nearly all actives have a fitted effect of over 55% in size
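Quantitative HTS format with DMSO vehicle controls; 48 hr drug incubation at 37 C, then 40 min Hoechst staining and scanning imager measurement at 405 nm excitation.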
MCF10A rerep = induces DNA re-replication in MCF 10a normal breast cells | 350,000 compounds, 2.9% hits | MCF 10A DNA re-replication, Hoechst nuclear intensity, 48 h | Potency, µM (highest dose often 46.1 µM), hits mostly activators; also: nearly all actives have a fitted effect of over 50% in size
KB-V1 cytotox = kills drug-selected multidrug resistant KB-V1 cells; KB-V1 MDR cells viability, CellTiter-Glo, 72 h; Potency, µM (doses to about 46.1 µM), most hits filed as cytotoxic; 400,000 compounds, 3.4% hits; AID 1347076; also: nearly all actives have a fitted effect of over 60% in size
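KB-V1, DMEM (no phenol red) + 10% FBS; cpd pin-transferred, titration series; 72 h, 37 degrees C; CellTiter-Glo, luminescence. Data normalized, curve-fit.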
ELG1 repair inh = ELG1-dependent DNA repair inhibition; HEK293T ELG1-luciferase reporter, luminescence, 16 h; DNA damage induced by 5-fluorouridine; Potency, µM (series often up to 46.1 µM), hits mostly inhibitors; AID 504467; 330,000 compounds, 2.3% hits; also: nearly all actives have a fitted effect of over 55% in size
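Luminescence from the luciferase reporter, measured 30 min after ONE-Glo reagent at room temperature, was the read-out. Beforehand, 2,000 cells per well were exposed for 16 hr at 37 °C to 5-fluorouridine together with compound or vehicle.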
A number is an active result; . = inactive; ? = inconclusive; / = no result shown; [ ] = remark or other dose. Calls follow the shape of the dose curve; as a rule, active = well fitted curve in the direction sought with a large enough effect; inconclusive = small, poorly fitted or top-dose-only effect, or another doubt; inactive = no such curve, though single readings can be large; an effect the other way counts as inactive or inconclusive.

SMILES	KB-3-1 tox	SW480 rerep	MCF10A rerep	KB-V1 cytotox	ELG1 repair inh
Nc1c(Cl)cc(N=Nc2ccccc2)cc1Cl	.	.	23.1µM	.	/
CCCCn1c(-c2csc3c2CCCC3)n[nH]c1=S	.	.	.	21µM	.
COc1ccccc1N1CCN(C(CNC(=O)C(=O)NCCN(C)C)c2cccnc2)CC1 (configuration not stated)	.	/	/	.	/
CCCCCCc1cc2cc(S(=O)(=O)c3ccc(Cl)cc3)c(=O)oc2cc1O	?	21µM	?	.	.
COc1cc2nc(/C=C/c3ccc(N(C)C)cc3)sc2cc1SC	.	21µM	3.3µM	.	.
CCOc1ccccc1-n1c(CN2CCN(C(=O)c3ccco3)CC2)nc2ccccc2c1=O	.	.	3.7µM	?	.
Cc1nc(C)c(-c2csc(Nc3ccc(N)cc3)n2)s1	.	.	.	.	?
CC1=C(C(=O)Nc2cccc(F)c2)C(c2ccsc2)C2=C(CC(C)(C)CC2=O)N1 (configuration not stated)	2.91µM	/	5.8µM	14.6µM	?
CN(CC(=O)NC(=O)NCc1ccco1)Cc1nc2ccccc2c(=O)[nH]1	.	5.17µM	?	.	.
O=C(N/N=C/c1sc2ccccc2c1O)c1ccccc1	.	2.6µM	?	?	?
Cc1ccc(S(=O)(=O)N2CCOCC2)cc1NC(=O)COc1ccc(C(=O)c2ccccc2)cc1	?	.	.	.	?
COc1ccc2c(c1OC)C(=O)N1c3ccccc3COC21 (configuration not stated)	.	.	.	.	?
O=C(CC1(O)C(=O)N(Cc2ccccc2)c2ccc(Br)cc21)c1ccccc1 (configuration not stated)	.	/	/	.	/
COc1cc(C(=O)N/N=C/c2ccc3c(c2)c2ccccc2n3C)ccc1O	?	?	13µM	?	.
Cc1[nH]c2ccccc2c1C(=O)CSC(=S)N1CCCCC1	.	.	.	13µM	?
CCOC(=O)COc1ccc2ccccc2c1/C=C/[N+](=O)[O-]	18.4µM	?	?	?	?
COc1ccc(COCC(O)CN2CCC(CN3C(=O)c4cccc5cccc(c45)C3=O)CC2)cc1OC (configuration not stated)	.	.	.	?	?
CCOC(=O)[C@]12CCCC=C1N(Cc1cccc3ccccc13)C(=O)[C@H](CC(=O)N1CCCCC1)C2	?	/	/	9.2µM	/
Cc1cc2nc3ccc(=[N+](C)C)cc-3sc2cc1N	?	?	.	16µM	0.65µM
CC(=O)c1c(C)[nH]c(C(=O)Nc2ccc(C)c(S(=O)(=O)Nc3ccc(C)cc3C)c2)c1C	.	16.4µM	11.6µM	.	?
COc1ccc(Cl)cc1NC(=O)CSc1nc(C)cc(C)n1	.	?	.	.	.
CCOc1ccccc1C(=O)N(Cc1ccco1)C1CCS(=O)(=O)C1 (configuration not stated)	.	.	.	.	.
Cc1ccc2nc(NC(=O)C3CCN(S(=O)(=O)c4cccnc4)CC3)sc2c1	?	.	.	?	16.4µM
Cc1ccc(NC(=O)CCNC(=O)c2ccc(Br)cc2)cc1S(=O)(=O)N1CCOCC1	.	.	.	.	?
O=C(O)c1ccc(COc2ccc([N+](=O)[O-])cc2Cl)cc1	.	/	/	.	/
SMILES	KB-3-1 tox	SW480 rerep	MCF10A rerep	KB-V1 cytotox	ELG1 repair inh
N#Cc1c(NC(=O)c2cccnc2)sc2c1CCC2	9.2µM	16µM	5.8µM	5.8µM	?
COc1ccc(NC(=O)CNC(=O)Cn2c(C)cc3ccccc3c2=O)cc1OC	?	?	?	.	8.2µM
CC1(C)C2CCC1(CS(=O)(=O)Nc1ccccc1)C(=O)C2 (configuration not stated)	.	.	.	.	.
CCc1ccc(OCc2nnc(SCC(=O)N3CCOCC3)o2)cc1	.	.	.	?	.
COc1cc(/C=N/NC(=O)c2cc[n+]([O-])cc2)ccc1O	.	.	.	.	.
Cc1onc(-c2ccccc2Cl)c1C(=O)N1CCN(C/C=C/c2ccccc2)CC1	.	?	?	14.6µM	?
CCCn1c(/C=N/Nc2nc3ccccc3[nH]2)nc2ccccc21	.	/	?	?	?
Cc1ccc(NS(=O)(=O)c2ccc(-c3cnc(C4CC4)o3)cc2)cc1	18µM	18µM	10µM	?	.
CCOC(=O)CN(Cc1ccccc1)S(=O)(=O)c1ccc(NC(C)=O)cc1	.	.	.	15µM	.
CCn1c(SCC(=O)N(C(C)C)C(C)C)nnc1-c1cc2ccccc2cc1O	?	.	.	3.66µM	?
CN(C)CCC(=O)c1cccc(Br)c1	.	?	18µM	.	.
Cc1ccc(CNC(=O)COc2ccc(C(=O)c3ccc(F)cc3)cc2)cc1	?	?	16µM	?	.
CC(=NNC(=S)N1CCN(c2ccccn2)CC1)c1ccccn1	.	?	.	7.31µM	/
CCc1ccc(CNC(=O)C2CCCN(S(=O)(=O)N3CC(C)CC(C)C3)C2)cc1 (configuration not stated)	.	?	.	.	.
COc1ccc(OCC(=O)N(C)CC2COc3ccccc3O2)cc1 (configuration not stated)	?	.	?	.	.
O=C(CN1CCN(c2ccc(O)cc2)CC1)Nc1ccc2c(c1)OCCCO2	?	.	.	.	18µM
ClC(CCN1CCN(Cc2ccccc2)CC1)c1ccccc1 (configuration not stated)	.	.	.	.	/
COc1ccc(C(=O)Oc2cccc3cccnc23)cc1[N+](=O)[O-]	.	?	?	.	.
CCC(=O)n1nc(NCc2ccc(OC)c(OC)c2)nc1NCc1ccc(OC)c(OC)c1	.	.	.	?	10µM
O=C(O)C1CCCC2CN3CCc4c([nH]c5ccccc45)C3C(O)C21 (configuration not stated)	.	.	.	?	.
O=C(c1cc2c(s1)-c1ccccc1OC2)N1CCN(c2ccc(F)cc2)CC1	.	/	/	.	/
O=S(=O)(c1ccc(-c2cnc(C3CC3)o2)cc1)N1CCN(c2ccccc2)CC1	.	.	.	.	?
CN(C)c1nc(NC(C)(C)C)nc(SCC(=O)Nc2ccccc2)n1	.	.	.	8.2µM	?
CC(C)c1ccc(NC(=O)CSc2n[nH]c(=O)n2-c2ccc3c(c2)OCCO3)cc1	.	.	.	?	.
O=C(NNc1ncc(C(F)(F)F)cc1Cl)c1ccc(Cl)c(Cl)c1	.	.	.	.	.
SMILES	KB-3-1 tox	SW480 rerep	MCF10A rerep	KB-V1 cytotox	ELG1 repair inh
O=C(Nc1ccc(OC(=O)c2ccccc2)c(-c2nc3ccccc3s2)c1)c1ccccc1	.	?	20.6µM	.	.
COc1ccc(-n2cnnc2SCc2cnc(-c3ccccc3)s2)cc1	.	.	.	16µM	.
OCCN1CCN(c2ncnc3c2ncn3[C@H]2CN(Cc3cccc(C(F)(F)F)c3)C[C@@H](CO)O2)CC1	.	/	/	.	/
O=C(Nc1ccc(Nc2ccccc2)cc1)c1ccco1	.	.	?	.	?
COc1ccc(S(=O)(=O)N2CCCCC2)cc1NC(=O)C1CC1	?	.	.	.	.
COc1ccc2nc(-c3ccccc3)nc(SC)c2c1	.	.	?	.	/

Screening results from PubChem BioAssay.
